CIT2 TOR yeast: alters CIT2-GFP fluorescence in TOR pathway yeast screen; 320,000 tested, 0.065% active; GFP response vs DMSO, % at 10 µM; S. cerevisiae CIT2-GFP strain, flow cytometry, 3 h; 100 means same as DMSO wells;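 active = GFP response relative to DMSO above a set limit, near the screen mean plus 3 SD, cut at about 150% in these data; inconclusive = Fewer than 70 cells measured for a yeast strain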;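 note: ratio of well median GFP fluorescence to mean of DMSO wells on the plate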
LAP4-GFP MLPCN: yeast TOR pathway LAP4-GFP modulation | GFP response vs DMSO, % at 10 µM | S. cerevisiae LAP4-GFP multiplex, flow cytometry GFP, 3 h; median GFP as percent of DMSO wells | 320,000 tested, 0.34% active;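 active = GFP response vs DMSO above a set limit, about the screen mean plus 3 SD, cut at about 150% in these data; inconclusive = under 70 cell events counted for the yeast strain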
MEP2 TOR yeast: alters MEP2-GFP fluorescence in TOR pathway yeast screen. S. cerevisiae MEP2-GFP strain, flow cytometry GFP, 3 h; 100% = DMSO control level. GFP response vs DMSO, % at 10 µM. 330,000 tested, 0.51% active;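 active = GFP response versus DMSO above a set limit, roughly screen mean plus 3 SD, cut at about 180% in these data; inconclusive = fewer than 70 cells counted for a yeast strain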;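 note: median GFP fluorescence of the barcode-gated MEP2-GFP cells per well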
AGP1 TOR yeast: yeast TOR pathway AGP1-GFP modulation; S. cerevisiae AGP1-GFP multiplex flow cytometry, 3 h; GFP as percent of DMSO wells; GFP response vs DMSO, % at 10 µM; 320,000 tested, 0.02% active; AID 2066;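 active = GFP response relative to DMSO above a set limit, near screen average plus 3 SD, cut at about 150% in these data; inconclusive = fewer than 70 cells counted for the yeast strain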;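 note: median GFP channel fluorescence of the gated AGP1 strain per well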
RPL19A-GFP yeast: alters RPL19A-GFP fluorescence in TOR pathway yeast screen; S. cerevisiae RPL19A-GFP strain, flow cytometry, 3 h; stronger effect = lower value; 330,000 tested, 0.3% active; AID 2025; percent response vs DMSO, % at 10 µM;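 active = percent response vs DMSO below 50%; inconclusive = fewer than 70 events counted for the yeast strain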;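 note: median channel GFP fluorescence of the barcoded RPL19A-GFP strain; ratio of sample median GFP to plate DMSO average so 100% = DMSO; lower means less RPL19A-GFP as with rapamycin TOR inhibition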
* = called active by the depositor; u = inconclusive; x = no result shown; + = active, no number; [ ] = dose if it differs, or a comment. An excerpt weighted towards active compounds, which were near 0.92% of everything screened.

SMILES | CIT2 TOR yeast | LAP4-GFP MLPCN | MEP2 TOR yeast | AGP1 TOR yeast | RPL19A-GFP yeast
Cn1c(=O)c(S(=O)C2CCCCC2)c(O)c2ccccc21 (stereo not given) | 68 | 142 | 96 | 91 | 98
COc1cccc(-c2ncc3ccccc3c2COC(=O)c2ccc(Br)cc2)c1 | 84 | 112 | 85 | 95 | 93
COCc1ccc(C(=O)N2CCCCC2C(=O)Nc2ccc(-n3nc(C)cc3C)cc2)o1 (stereo not given) | 80 | 74 | 84 | 79 | 93
COc1ccc(C(=O)NC(=S)NCc2ccco2)cc1 | 77 | 102 | 84 | 91 | 87
Cc1[nH][nH]c(=O)c1C(c1ccc(N(C)C)c(Br)c1)c1c(C)[nH][nH]c1=O | 73 | 172* | 99 | 94 | 92
CN(C(=O)COC(=O)c1nn(C)c(=O)c2ccccc12)c1c(N)n(Cc2ccccc2)c(=O)[nH]c1=O | 93 | 92 | 93 | 92 | 86
CCOc1ccc(N(Cc2cc3cc(C)ccc3[nH]c2=O)S(=O)(=O)c2ccccc2)cc1 | 96 | 95 | 104 | 105 | 103
CS/C(N)=N/N=C/c1ccc2c(c1)OCO2 | 132 | 155* | 337* | 147 | 77
CCCn1ncc(CN2CCC(CO)(CC3CCCCO3)CC2)c1C (stereo not given) | 89 | 94 | 96 | 99 | 94
CCN(CC)c1ccc(/C=C/C(=O)C2C(=O)C=C(C)OC2=O)cc1 (stereo not given) | u | 429*[may fluoresce violet] | 462*[may fluoresce violet] | 68 | 138
Cc1ccc2[nH]c3c(=O)n(CC(=O)Nc4ccccc4N4CCN(C)CC4)ncc3c2c1 | u | 56 | 258*[may fluoresce violet] | u | 43*[may fluoresce violet]
Cc1ccc(N2CC(C(=O)Nc3ccc(S(=O)(=O)N4CCOCC4)cc3)CC2=O)cc1 (stereo not given) | 95 | 104 | 105 | 107 | 101
Cc1ccc(OCCCCn2ccnc2C)c(C)c1 | 117 | 139 | 196* | 118 | 71
Cc1ccc(NC(=S)c2nc3ccccc3[nH]2)cc1 | 98 | 170* | 99 | 91 | 95
N=c1c(C(=O)NCC2CCCO2)cc2c(=O)n3ccccc3nc2n1Cc1ccccc1Cl (stereo not given) | u | 46 | 258*[may fluoresce violet] | u | 38*[may fluoresce violet]
COC(=O)c1cc(Br)ccc1NC(=O)CCNC(=O)c1ccco1 | 95 | 105 | 107 | 103 | 107
C[C@H](NC(=O)c1ccco1)C(=O)N1CCCC1 | 89 | 80 | 92 | 85 | 93
Fc1c(F)c(F)c(SCn2cc(Br)cn2)c(F)c1F | 88 | 99 | 92 | 97 | 97
Cc1cccc2nc(-c3cccnc3)c(NCCC(C)C)n12 | 145 | 149 | 179* | 108 | 108
CCn1nnc2cc(C(=O)NCCc3ccccc3F)ccc21 | 106 | 115 | 105 | 103 | 101
COc1ccc(NC(=O)C/C(C)=N/NC(=O)c2ccco2)c([N+](=O)[O-])c1 | u | 79 | 396*[may fluoresce violet] | u | 52
CC(C)NC(=O)COc1ccc(S(=O)(=O)N(C)Cc2ccccc2)cc1 | u | 92 | 408*[may fluoresce violet] | 18 | 71
CC(=O)c1cccc(Nc2nc(N3CCOCC3)nc(N3CCOCC3)n2)c1 | u | 90 | 226*[may fluoresce violet] | 18 | 56
Cc1ccc(CCNC(=O)CCS(=O)(=O)c2ccc3c(c2)oc(=O)n3C)cc1 | u | 91 | 207*[may fluoresce violet] | u | 52
CC(=O)C1=C(O)C(=O)N(CCC(=O)O)C1c1cccc(F)c1 (stereo not given) | u | 91 | 200*[may fluoresce violet] | 21 | 69
SMILES | CIT2 TOR yeast | LAP4-GFP MLPCN | MEP2 TOR yeast | AGP1 TOR yeast | RPL19A-GFP yeast
O=C(/C=C/c1ccccc1)C1=C(O)C(=O)N(CCO)C1c1cccc([N+](=O)[O-])c1 (stereo not given) | 105 | 107 | 639* | 48 | 59
Cc1ccc(NC(=O)c2cc(-c3ccc(C)o3)nc3ccccc23)cc1 | 94 | 102 | 101 | 98 | 96
Oc1ccc2nnc3c(Br)cnn3c2c1 | 109 | 101 | 119 | 100 | 100
COc1ccc(-n2nc3c(N4CCC(C(=O)N5CCC(C)CC5)CC4)nnc(C)c3c2C)cc1 | u | 69 | 258*[may fluoresce violet] | u | 51
COc1cc(C(=O)NCCNc2nc3ccc(C)cc3cc2C#N)cc(OC)c1OC | 101 | 106 | 100 | 101 | 99
COC(=O)c1c(C(=O)OC)c(-c2ccccc2)n2c1CS(=O)C2 (stereo not given) | u | 100 | 355*[may fluoresce violet] | u | 41*[may fluoresce violet]
COc1ccc(C(CNCC(O)COc2c(C)ccc(C)c2C)N(C)C)cc1 (stereo not given) | 100 | 101 | 114 | 103 | 94
CC(=O)Nc1cccc(OCCCNS(=O)(=O)c2ccc(C#N)cc2)c1 | 113 | 97 | 98 | 99 | 102
COc1ccccc1NC(=O)c1cc(S(=O)(=O)NC2CCCC2)ccc1F | u | 59 | 266*[may fluoresce violet] | u | 39*[may fluoresce violet]
CCN(CCCNC(=O)C1CCN(C(=O)c2cc3sccc3n2C)CC1)Cc1ccccc1 | u | 107 | 283*[may fluoresce violet] | u | 44*[may fluoresce violet]
Cc1c([N+](=O)[O-])cnc(Sc2ccccc2)c1[N+](=O)[O-] | 79 | 294* | 86 | 70 | 62
COc1cccc(N=Cc2c(O)c3ccccc3oc2=O)c1 | 96 | 95 | 113 | 91 | 107
CCOc1cc(C(C(=O)NCC2CCCO2)N(C(=O)Cn2nnc3ccccc32)c2ccc(C(C)=O)cc2)ccc1O (stereo not given) | 107 | 95 | 99 | 105 | 103
Nc1nccc(-c2cccs2)n1 | 96 | 87 | 96 | 97 | 97
CC(=O)c1cc2c(cc1NS(=O)(=O)c1ccccc1Br)OCO2 | u | 99 | 608*[may fluoresce violet] | 23 | 59
CC(OC(=O)CCN1C(=O)C2CC=CCC2C1=O)C(=O)Nc1cccc(C#N)c1 (stereo not given) | 106 | 97 | 100 | 103 | 98
Cc1ccc(NC(=O)NNC(=O)C2CC(c3cccs3)=NO2)cc1 (stereo not given) | 150*[may fluoresce green] | 103 | 112 | 112 | 95
O=C(CC(=O)NC1CCCCC1)N/N=C/c1ccc(Cl)cc1 | u | 81 | 230*[may fluoresce violet] | 25 | 71
Cc1ccc(S(=O)(=O)NCC(=O)NCC(=O)N(C)Cc2ccc3ccccc3c2)cc1C | 90 | 108 | 138 | 95 | 92
S=c1[nH]nc(NCCCN2CCOCC2)s1 | 104 | 104 | 327* | 31 | 51
COc1ccc(/C=C/C(=O)NC(=S)N2CCSCC2)cc1 | x | +[may fluoresce green] | +[may fluoresce green] | 257*[may fluoresce green] | 275
O=C(/C=C/c1cccc([N+](=O)[O-])c1)c1ccco1 | 84 | 147 | 91 | 85 | 88
O=C1NC2=C(C(=O)CCC2)C(c2ccc(OC(F)F)cc2)N1 (stereo not given) | 96 | 98 | 99 | 95 | 93
COc1ccc2c(c1)C=Cc1ccccc1O2 | 89 | 150* | 92 | 96 | 96
